# In PubChem BioAssay (NCATS):
# Several values for one entry are separate records, joined by “and”; a condition that tells them apart may be missing. Equal values may be shown once. A number with no mark means an inactive call. Inconclusive results are not listed. Activity calls are given as the source filed them. Unless noted, calls come from the whole dose curve; as a rule, active = well fitted curve in the direction sought with a large enough effect; inconclusive = small, poorly fitted or top-dose-only effect, or another doubt; inactive = no such curve, though single readings can be large; an effect the other way counts as inactive or inconclusive.
# Tests used:
# astro = control astrocytes; test: Drug repurposing screens with cells derived from glioblastoma tumor samples (AID 1345199); conditions: viability, ATP luminescence, 48 h; series mostly up to 45.9 µM; note: nearly all actives have a fitted effect of over 40% in size; note: potency is the fitted concentration of half-maximal effect; for activity, negative = cell killing: % is set by controls: 0 for no effect and ±100 for the full control effect
# In short: (§1)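 Four patient lines of CD133+ GBM neurospheres were screened at several concentrations; hits were retested in those lines plus three slower-growing GBM lines, using 48-hour treatment and ATP-based viability.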
# [1] = target: Nuclear receptor subfamily 1 group I member 2 (Rattus norvegicus) (UniProt Q9R1A7); test: qHTS assay for small molecule activators of the rat pregnane X receptor (rPXR) signaling pathway (AID 651751; call rule not given here; note: 0% is about no effect); conditions: rPXR reporter cells, luciferase (One-Glo), 24 h
# [2] = qHTS assay for small molecule activators of the human pregnane X receptor (PXR) signaling pathway (AID 720659; call rule not given here; note: 0% is about no effect)
# PA-1 = test: Primary qHTS to identify gynecologic anti-cancer compounds using libraries of approved drugs and bioactive compounds (AID 1345084); conditions: Gynecologic cancer cell panel viability, ATPlite luminescence, 48 h; series mostly up to 57.5 µM; note: potency is the fitted concentration of half-maximal effect; nearly all actives have a fitted effect of over 55% in size
# In short: (§2)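 48 h compound exposure at 37 C, 5% CO2; five-point qHTS. ATPlite luminescence readout of cell ATP.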
# SKOV3 = test: as above; conditions: Gynecologic cancer cell panel viability, ATPlite luminescence, 48 h; series mostly up to 57.5 µM
# In short: as §2
# [3] = qHTS assay to identify inhibitors of the type 1 interferon - major histocompatibility complex class I in skeletal muscle: Counter screen cell viability and HiBit confirmation (AID 1347412); conditions: iHSKM muscle cells + IFN-b, HiBiT or CellTiter-Glo, 24 h; for activity change, negative = inhibition: at 45.9 µM (top of the series); note: potency is the fitted concentration of half-maximal effect; for activity change, negative = inhibition: % is set by controls: 0 for no effect and ±100 for the full control effect; for all read-outs here: nearly all actives have a fitted effect of over 60% in size
# In short: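 After 24 h with human IFN-beta (4 ng/ml) and compound titrations (top 46 uM final, 1:3, 12 points), HLA-B HiBit myoblasts were lysed for either Nano-Glo HiBiT luminescence or CellTiter Glo viability on paired plates.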
# OV90 = test: Primary qHTS to identify gynecologic anti-cancer compounds using libraries of approved drugs and bioactive compounds (AID 1345084); conditions: Gynecologic cancer cell panel viability, ATPlite luminescence, 48 h; series mostly up to 57.5 µM; note: potency is the fitted concentration of half-maximal effect; nearly all actives have a fitted effect of over 55% in size
# In short: as §2
# Tov-21-G = test: as above; conditions: Gynecologic cancer cell panel viability, ATPlite luminescence, 48 h; series mostly up to 57.5 µM
# In short: as §2
# Tov112D = test: as above; conditions: Gynecologic cancer cell panel viability, ATPlite luminescence, 48 h; series mostly up to 57.5 µM
# In short: as §2
# [4] = Drug repurposing screens with cells derived from glioblastoma tumor samples (AID 1345199); conditions: GBM patient neurospheres viability, ATP luminescence, 48 h; note: nearly all actives have a fitted effect of over 40% in size; note: potency is the fitted concentration of half-maximal effect; for activity, negative = cell killing: % is set by controls: 0 for no effect and ±100 for the full control effect
# In short: as §1
# [5] = at 45.9 µM (top of the series), tumour line B
# [6] = at 45.9 µM (top of the series), tumour line D
# [7] = at 46 µM (top of the series), tumour line A
# [8] = at 46.1 µM (top of the series), tumour line C
# Sequence of Nuclear receptor subfamily 1 group I member 2 (Rattus norvegicus) (Q9R1A7 whole entry, looked up): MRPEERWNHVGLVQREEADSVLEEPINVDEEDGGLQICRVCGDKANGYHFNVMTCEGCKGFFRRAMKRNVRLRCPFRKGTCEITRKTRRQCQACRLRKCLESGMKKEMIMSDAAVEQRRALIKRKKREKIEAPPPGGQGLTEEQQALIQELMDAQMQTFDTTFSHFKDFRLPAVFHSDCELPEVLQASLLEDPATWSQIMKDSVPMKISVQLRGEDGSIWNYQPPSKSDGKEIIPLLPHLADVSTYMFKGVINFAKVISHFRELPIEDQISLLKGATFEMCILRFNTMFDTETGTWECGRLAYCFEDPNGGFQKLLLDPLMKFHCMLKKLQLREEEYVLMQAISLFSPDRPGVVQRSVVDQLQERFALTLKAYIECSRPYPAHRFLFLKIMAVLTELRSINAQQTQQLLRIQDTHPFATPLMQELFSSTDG
compound,measurement,setting,value
CC(=O)N1CCN(c2ccc(OC[C@H]3CO[C@](Cn4ccnc4)(c4ccc(Cl)cc4Cl)O3)cc2)CC1,Potency,astro,inactive
same,max response,[1],-5.89%
same,outcome,[2],inactive
COc1cc(Nc2c(C#N)cnc3cc(OCCCN4CCN(C)CC4)c(OC)cc23)c(Cl)cc1Cl,Potency,PA-1,11.2 µM (active)
same,Potency,SKOV3,10 µM (active)
same,Potency,[3]; HiBiT,11.1 µM (active)
same,Potency,[3]; Viability,24.9 µM (active)
NC(=NCc1ccccc1)NC(=O)c1nc(Cl)c(N)nc1N,"activity change, negative = inhibition",[3]; HiBiT,-27.7%
same,"activity change, negative = inhibition",[3]; Viability,-20.2%
CCCCc1ccc2nc(NC(=O)OC)[nH]c2c1,Potency,OV90,1.58 µM (active)
same,Potency,PA-1,0.282 µM (active)
same,Potency,Tov-21-G,0.631 µM (active)
same,Potency,Tov112D,0.251 µM (active)
C[C@]12CCC(=O)C=C1CC[C@@H]1[C@H]2[C@@H](O)C[C@@]2(C)[C@H]1CC[C@]2(O)C(=O)CO,"activity, negative = cell killing",[4]; [5],-8.77%
same,"activity, negative = cell killing",[4]; [6],-14.8%
same,"activity, negative = cell killing",[4]; [7],-3.08%
same,"activity, negative = cell killing",[4]; [8],14.8%
same,Potency,astro,inactive
C[Se]CCC(N)C(=O)O (centres undefined),"activity, negative = cell killing",[4]; [5],-7.06%
same,"activity, negative = cell killing",[4]; [6],3.7%
same,"activity, negative = cell killing",[4]; [7],-13.2%
same,"activity, negative = cell killing",[4]; [8],5.25%
same,Potency,astro,inactive
CCOC(=O)C1=C[C@@H](OC(CC)CC)[C@H](NC(C)=O)[C@@H](N)C1,"activity, negative = cell killing",[4]; [5],-10.4%
same,"activity, negative = cell killing",[4]; [6],-1.97%
same,"activity, negative = cell killing",[4]; [8],5.2%
same,Potency,astro,inactive
CC[C@]1(O)C[C@H]2CN(CCc3c([nH]c4ccccc34)[C@@](C(=O)OC)(c3cc4c(cc3OC)N(C=O)[C@H]3[C@@](O)(C(=O)OC)[C@H](OC(C)=O)[C@]5(CC)C=CCN6CC[C@]43[C@@H]65)C2)C1,Potency,OV90,1.78 µM (active)
same,Potency,PA-1,0.199 µM (active)
same,Potency,Tov112D,0.178 µM (active)
same,"activity, negative = cell killing",[4]; [6],-44.9%
same,Potency,[4]; tumour line A,0.02 µM (active)
O=c1c(O)c(-c2ccc(O)cc2O)oc2cc(O)cc(O)c12,max response,[1],-2.11%
CCOc1cc(CC(=O)N[C@@H](CC(C)C)c2ccccc2N2CCCCC2)ccc1C(=O)O,"activity, negative = cell killing","[4]; at 20 µM (top of the series), tumour line C",-12%
same,"activity, negative = cell killing","[4]; at 21.2 µM (top of the series), tumour line B",-4.95%
same,"activity, negative = cell killing","[4]; at 21.2 µM (top of the series), tumour line D",-25.3%
same,"activity, negative = cell killing","[4]; at 21.3 µM (top of the series), tumour line A",-13.6%
same,Potency,astro,inactive
Nc1nc(Cl)nc2c1ncn2[C@H]1C[C@H](O)[C@@H](CO)O1,max response,[1],-12.9%
CC(C)[N+]1(C)[C@@H]2CC[C@H]1CC(OC(=O)C(CO)c1ccccc1)C2 (some centres undefined),"activity, negative = cell killing",[4]; [5],-10.3% and -8.73%
same,"activity, negative = cell killing",[4]; [6],-5.23% and -7.38%
same,"activity, negative = cell killing",[4]; [7],-16.8%
same,"activity, negative = cell killing",[4]; [8],14% and -28.4%
same,Potency,astro,inactive
